This note sets out measurements from PubChem BioAssay (NCATS).

“And” between values parts separate entries of the source, which are not always exact repeats. Identical values can stand only once. Results filed as inconclusive are left out. The source made the active and inactive calls. Unless noted, the call rests on the fitted dose curve; in most records, active means well fitted curve in the direction sought with a large enough effect; inconclusive means small, poorly fitted or top-dose-only effect, or another doubt; inactive means no such curve, though single readings can be large; an effect the other way counts as inactive or inconclusive.

Experiment [1] in a line: Cellular Toxicity (caspase-3) NIH 3T3 (AID 666).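 Further: caspase signal read after 16 h compound exposure; 0% = DMSO basal and 100% = 100 µM tamoxifen stimulation.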 Put shortly:
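Concentration-response qHTS in NIH 3T3 mouse fibroblasts scores caspase-3/7 activation as rising luminescence after 16 hr compound exposure. Signals are scaled between DMSO-only and 100 uM tamoxifen.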

Experiment [2] can be described thus: Cell Viability - LYMP2-001 (AID 921). Further: nearly all actives have a fitted effect of over 70% in size. Further: potency means the concentration at half of the fitted maximal effect. Put shortly:
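Cellular ATP loss read by luciferase luminescence after 24 h compound exposure at 37 C in complete medium. LYMP2-001 lymphoblastoid cells, 2500/well; qHTS concentration-response data fitted with Hill equation for AC50.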

The nature of experiment [3]: MultiTox-Fluor Cytotoxicity Assay - LYMP1-002 - Dead Cells (AID 960).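 Further: cells exposed to compound for 16 h at 37 °C; 0% = DMSO and 100% = tetraoctylammonium bromide; nearly all actives have a fitted effect of over 60% in size.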 The gist of the method:
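Acute cytotoxicity in a human lymphoblastoid line is scored as rising dead-cell protease signal after 16 hr exposure at 37 C, measured fluorometrically (485/520).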

Experiment [4] is described as follows: Cell Viability - LYMP1-003 - Assay at 40 hr (AID 964). Further: series mostly up to about 92 µM; on the % scale 0 is the no-effect control and ±100 the full control effect; nearly all actives have a fitted effect of over 60% in size. The gist of the method:
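This qHTS cytotoxicity screen treats human lymphoblastoid cells (LYMP1-003) with compounds for 40 hr and quantifies cellular ATP via luciferase luminescence.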

The nature of experiment [5]: Cell Viability - LYMP2-011 (AID 969).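 Further: cells exposed to compound for 24 hours; 0% = DMSO only and full inhibition = 92 µM tetraoctylammonium bromide; nearly all actives have a fitted effect of over 60% in size.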 Put shortly:
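Acute toxicity is scored as a concentration-dependent drop in intracellular ATP of a human lymphoblastoid line after 24 hr treatment. Values are AC50s modeled with the Hill equation.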

A short description of experiment [6]: Cell Viability - LYMP2-017 (AID 972).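 Further: cells exposed to compound for 24 hours at 37 °C; nearly all actives have a fitted effect of over 55% in size.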 Further: potency means the concentration at half of the fitted maximal effect. Put shortly: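 Steps: plate 2500 lymphoblastoid cells per well; incubate 5 hr at 37 C; add compound across a concentration series and incubate 24 hr at 37 C; add CellTiter-Glo and read luminescence after 30 min at room temperature; fit Hill curves for AC50.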
Experiment [7] can be described thus: Cell Viability - LYMP2-019 (AID 973).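 Further: 0% = DMSO alone and full effect = 92 µM tetraoctylammonium bromide; nearly all actives have a fitted effect of over 55% in size.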 Put shortly: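 Cells plated at 2500/well and allowed 5 hr at 37 C before compound addition. After 24 hr incubation, CellTiter-Glo reagent was added, plates sat 30 min at room temperature, and luminescence was recorded.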
A short description of experiment [8]: Cell Viability - LYMP2-021 (AID 974).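 Further: compound exposure lasts 24 hours at 37 °C; nearly all actives have a fitted effect of over 55% in size.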 Further: potency means the concentration at half of the fitted maximal effect. Put shortly: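 Concentration-response cytotoxicity in a human lymphoblastoid line: 24 hr treatment at 37 C in complete culture medium, tetraoctylammonium bromide as positive control, luminescent ATP quantitation as viability measure.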
Experiment [9] in a line: Cell Viability - LYMP2-023 (AID 975).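 Further: cellular ATP measured by luciferase luminescence as viability proxy; series mostly up to about 92 µM; cells exposed to compound for 24 hours at 37 °C; plate controls were DMSO only for no effect and 92 µM tetraoctylammonium bromide control for full effect; nearly all actives have a fitted effect of over 55% in size.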 The gist of the method:
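Concentration-dependent drop in intracellular ATP measures acute cytotoxicity in a human lymphoblastoid line treated for 24 hours in complete culture medium. AC50 values are taken from Hill-equation fits of qHTS data.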

Experiment [10] is described as follows: Cell Viability - LYMP2-002 (AID 977).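 Further: series mostly up to about 92 µM; plate controls were DMSO only for no effect and 92 µM tetraoctylammonium bromide for full effect.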 Put shortly: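 Luminescent ATP readout (CellTiter-Glo, 30 min room temperature) after 24 h compound exposure at 37 C of a human lymphoblastoid line, 2500 cells/well. AC50 values derived by standard Hill fitting of qHTS concentration-response data.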
Experiment [11] in a line: Cell Viability - LYMP2-014 (AID 983).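 Further: series mostly up to about 92 µM; plate controls were DMSO only for no effect and 92 µM tetraoctylammonium bromide for full effect; nearly all actives have a fitted effect of over 50% in size.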 The gist of the method:
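Decrease in intracellular ATP after 24 hr treatment at 37 C, measured by luciferase luminescence, indicated cytotoxicity. Concentration-response data were fitted with the standard Hill equation to give AC50.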

Experiment [12] can be described thus: Cell Viability - LYMP2-022 (AID 987). Further: nearly all actives have a fitted effect of over 55% in size. Further: potency means the concentration at half of the fitted maximal effect. Put shortly:
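Acute toxicity in a human lymphoblastoid line is scored as decreased intracellular ATP after 24 hr compound treatment at 37 C. ATP is measured by CellTiter-Glo luminescence; curves are fitted with the Hill equation to give AC50.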

A short description of experiment [13]: Cell Viability - LYMP2-024 (AID 988). Further: nearly all actives have a fitted effect of over 60% in size. Further: potency means the concentration at half of the fitted maximal effect. The gist of the method:
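Acute toxicity is measured as concentration-dependent loss of intracellular ATP in a human lymphoblastoid line treated 24 hours at 37 C. Luciferase luminescence quantifies ATP; AC50 values come from standard Hill-equation modelling.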

The target of experiment [14] is Peroxisome proliferator-activated receptor delta (Homo sapiens) (UniProt Q03181). Description: qHTS assay for small molecule agonists of peroxisome proliferator-activated receptor delta signaling (AID 588534; calls by dose curve;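 further: 0% = DMSO basal wells and 100% = positive control agonist at 10 µM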). Put shortly: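 Reporter cells were plated and held 5 hrs at 37 C before compounds were added. After 18 hrs at 37 C, CCF4 dye was loaded for 2 hrs at RT and fluorescence measured.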
Peroxisome proliferator-activated receptor delta (Homo sapiens), sequence (Q03181 whole entry, looked up): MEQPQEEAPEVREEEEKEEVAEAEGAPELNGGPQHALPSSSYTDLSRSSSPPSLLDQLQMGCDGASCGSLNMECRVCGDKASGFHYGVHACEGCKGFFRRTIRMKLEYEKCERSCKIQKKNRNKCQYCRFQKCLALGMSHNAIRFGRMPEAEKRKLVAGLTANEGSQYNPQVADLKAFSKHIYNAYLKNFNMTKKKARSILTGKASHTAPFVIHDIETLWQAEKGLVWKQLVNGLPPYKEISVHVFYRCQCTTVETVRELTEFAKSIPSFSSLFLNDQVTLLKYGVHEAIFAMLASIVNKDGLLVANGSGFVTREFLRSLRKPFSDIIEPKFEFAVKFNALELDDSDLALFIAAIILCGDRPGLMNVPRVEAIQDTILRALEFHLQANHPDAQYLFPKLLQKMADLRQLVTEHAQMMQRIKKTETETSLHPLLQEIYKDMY
For orientation: qHTS replaces the single test concentration by a dilution series.

Experiment [15] is described as follows: qHTS assay for small molecule antagonists of retinoid X receptor alpha signaling (AID 588546; active means well fitted inhibition curve with a large enough effect in the signal ratio, with a control signal flat, not every such curve was filed as active; the % refers to the signal ratio;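 further: cells stimulated with 9-cis-retinoic acid as agonist; on the % scale 0 is the no-effect control and ±100 the full control effect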). The settings on record: HEK293T RXRa-UAS-bla, beta-lactamase ratio, antagonist mode; measured here: W530 green channel, cytotoxicity proxy. The gist of the method: (§1)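 Beta-lactamase reporter inhibition, read as CCF4 fluorescence ratio (ex 405, em 460/530 nm) after 2 h at RT. HEK293T UAS-bla cells, 2500/well, were stimulated with 9-cis-RA at 500 or 100 nM final alongside test compound for 18 h at 37 C.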

The target of experiment [16] is Retinoic acid receptor RXR-alpha (Homo sapiens) (UniProt P19793). Described as above. The settings on record: HEK293T RXRa-UAS-bla, beta-lactamase ratio, antagonist mode. Put shortly: as §1
Retinoic acid receptor RXR-alpha (Homo sapiens), sequence (P19793 whole entry, looked up): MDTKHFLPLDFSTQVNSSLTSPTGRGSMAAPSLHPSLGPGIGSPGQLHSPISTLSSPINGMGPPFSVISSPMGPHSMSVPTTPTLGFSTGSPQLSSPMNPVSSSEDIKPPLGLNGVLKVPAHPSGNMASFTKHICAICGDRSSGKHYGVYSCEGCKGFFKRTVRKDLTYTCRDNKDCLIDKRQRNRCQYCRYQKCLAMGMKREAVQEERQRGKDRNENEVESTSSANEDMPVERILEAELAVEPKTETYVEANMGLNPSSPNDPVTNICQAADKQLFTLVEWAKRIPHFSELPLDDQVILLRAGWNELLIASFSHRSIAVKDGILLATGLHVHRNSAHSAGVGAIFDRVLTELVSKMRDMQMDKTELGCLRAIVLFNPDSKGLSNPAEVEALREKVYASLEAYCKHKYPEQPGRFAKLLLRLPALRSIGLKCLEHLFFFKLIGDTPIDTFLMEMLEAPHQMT
The target in experiment [17] is Voltage-gated inwardly rectifying potassium channel KCNH2 (Homo sapiens) (UniProt Q12809). As to the kind of experiment: qHTS Assay for Small Molecule Inhibitors of the Human hERG Channel Activity (AID 588834).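 Further: top concentration of the series differs between compounds; on the % scale 0 is the no-effect control and ±100 the full control effect; lower thallium flux fluorescence means stronger hERG block; nearly all actives have a fitted effect of over 50% in size.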 Put shortly:
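Kinetic FDSS fluorescence; U2OS + hERG BacMam (~100 virus particles/cell); FluxOR Tl+ flux; ~10 min cpd; AC50 (Hill).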

The nature of experiment [18]: qHTS assay for small molecule disruptors of the mitochondrial membrane potential - 5 hr assay (AID 651755; calls by dose curve; further: on the % scale 0 is the no-effect control and ±100 the full control effect; nearly all actives have a fitted effect of over 40% in size). The gist of the method:
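HepG2 cells, attached overnight at 37C, were exposed to compound or DMSO for 5 hr at 37C, 5% CO2. Mito-MPS dye was then added for 30 min, and fluorescence read at 490/535 nm (monomers) and 540/590 nm (aggregates).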

Experiment [19] deals with Tumor necrosis factor (Homo sapiens) (UniProt P01375). As to the kind of experiment: qHTS assay to identify small molecules that stimulate Tumor Necrosis Factor-alpha (TNF-alpha) secretion (AID 651757; active means well fitted curve in the direction sought with a large enough effect in the signal ratio; the % refers to the signal ratio; further: 0% is about no effect). Put shortly:
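Secreted TNF-alpha from compound-treated THP-1 cells (17 hrs, 37 C) was quantified with a homogeneous time-resolved fluorescence antibody assay.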

The nature of experiment [20]: Cell Viability - LYMP2-003 (AID 965).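 Further: cells exposed to compounds for 24 h before reading; nearly all actives have a fitted effect of over 50% in size.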 Further: potency means the concentration at half of the fitted maximal effect. The gist of the method: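 CellTiter-Glo luminescence quantified ATP loss after 24 h compound treatment of LYMP2-003 lymphoblastoid cells at 37 C. Titration series were fitted with the standard Hill equation to give AC50.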

Voltage-gated inwardly rectifying potassium channel KCNH2 (Homo sapiens), sequence (Q12809 whole entry, looked up): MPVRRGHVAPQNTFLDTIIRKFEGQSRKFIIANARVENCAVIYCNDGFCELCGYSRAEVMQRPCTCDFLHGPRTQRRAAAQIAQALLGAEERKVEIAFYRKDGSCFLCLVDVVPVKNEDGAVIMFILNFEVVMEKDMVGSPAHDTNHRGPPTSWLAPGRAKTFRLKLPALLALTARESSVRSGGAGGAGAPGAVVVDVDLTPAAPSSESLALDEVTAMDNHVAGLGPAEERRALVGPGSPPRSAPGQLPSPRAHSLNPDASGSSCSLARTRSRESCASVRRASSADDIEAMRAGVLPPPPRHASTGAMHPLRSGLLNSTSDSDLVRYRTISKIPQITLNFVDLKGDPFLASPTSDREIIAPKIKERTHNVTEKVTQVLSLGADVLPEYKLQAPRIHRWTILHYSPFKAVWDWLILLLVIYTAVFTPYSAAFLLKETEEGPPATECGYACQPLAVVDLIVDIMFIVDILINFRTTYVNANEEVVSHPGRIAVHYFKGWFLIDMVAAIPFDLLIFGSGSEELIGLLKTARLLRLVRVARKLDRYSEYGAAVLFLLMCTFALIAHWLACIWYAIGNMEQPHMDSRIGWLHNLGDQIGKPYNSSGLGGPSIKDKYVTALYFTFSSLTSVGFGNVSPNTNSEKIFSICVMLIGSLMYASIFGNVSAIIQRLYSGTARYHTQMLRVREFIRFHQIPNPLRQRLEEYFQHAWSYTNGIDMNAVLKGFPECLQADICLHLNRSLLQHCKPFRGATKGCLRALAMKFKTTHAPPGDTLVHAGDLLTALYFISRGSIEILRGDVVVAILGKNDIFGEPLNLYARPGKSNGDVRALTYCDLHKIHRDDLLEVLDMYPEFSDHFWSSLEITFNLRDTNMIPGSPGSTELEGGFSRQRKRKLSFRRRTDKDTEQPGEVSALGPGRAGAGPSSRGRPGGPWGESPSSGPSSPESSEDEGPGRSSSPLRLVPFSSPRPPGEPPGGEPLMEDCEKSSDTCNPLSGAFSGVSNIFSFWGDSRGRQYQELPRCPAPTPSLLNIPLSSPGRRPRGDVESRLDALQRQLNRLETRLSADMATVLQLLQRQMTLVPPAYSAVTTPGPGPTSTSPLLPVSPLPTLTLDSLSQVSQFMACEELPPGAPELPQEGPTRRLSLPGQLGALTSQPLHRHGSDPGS
Tumor necrosis factor (Homo sapiens), sequence (P01375 whole entry, looked up): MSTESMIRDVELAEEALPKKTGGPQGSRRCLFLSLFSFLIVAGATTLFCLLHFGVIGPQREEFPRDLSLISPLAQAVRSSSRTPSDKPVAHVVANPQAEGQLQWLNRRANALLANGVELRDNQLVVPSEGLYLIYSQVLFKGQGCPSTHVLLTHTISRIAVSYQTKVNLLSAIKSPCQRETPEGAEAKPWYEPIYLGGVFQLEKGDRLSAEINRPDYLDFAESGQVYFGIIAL

Regarding `c1nc[nH]n1`, the outcome in experiment [1], in experiment [14] and in experiment [19] was inactive. In addition, the Potency entry in experiment [2], in experiment [3], in [4], in experiment [5], in experiment [6] and in experiment [7] was “inactive” in each case. The Potency entry in [8], in experiment [9], in experiment [10], in experiment [11], in experiment [12] and in experiment [13] was “inactive” in each case. The Potency result in [17] and in experiment [18] was “inactive” in each case. The values for the max response in [15] and in [16] were 6.06% and 5.33% (inactive), respectively.

For `OCC1CO1` (stereo not drawn), the molecule was called inactive in experiment [1], in experiment [14] and in experiment [19]. Further, the Potency entry in [2], in [3], in [4], in experiment [20], in experiment [5] and in [6] was “inactive” each time. Further, the Potency entry in experiment [7], in experiment [8], in experiment [9], in experiment [10], in experiment [11] and in [12] was “inactive” throughout. In addition, the Potency entry in experiment [13], in [17] and in experiment [18] was “inactive” each time. The max response in experiment [15] is 2.41% and -5.17%; in [16] it was 13.7% (inactive) and -0.419% (inactive).

Consider `Cc1cccc([N+](=O)[O-])c1`, for which the molecule was called inactive in experiment [1], in [14] and in experiment [19]. Further, the Potency entry in [2], in experiment [3], in experiment [4], in experiment [20], in experiment [5] and in [6] was “inactive” throughout. Moreover, the Potency entry in experiment [7], in [8], in experiment [9], in experiment [10], in experiment [11] and in experiment [12] was “inactive” throughout. The Potency result in [13], in experiment [17] and in [18] was “inactive” each time. Also, the max response is -5.54% and -8.46% in experiment [15]; 4.38% (inactive) and -23.2% (inactive) in experiment [16].

As for `CCSC(=O)Cl`, the result in [1], in [14] and in experiment [19] was inactive. Further, the Potency result in [2], in experiment [3], in experiment [4], in experiment [20], in experiment [5] and in [6] was “inactive” throughout. Also, the Potency result in experiment [7], in experiment [8], in [9], in experiment [10], in experiment [11] and in [12] was “inactive” throughout. Moreover, the Potency result in experiment [13], in experiment [17] and in experiment [18] was “inactive” in each case. For the same molecule, the max response in [15] was -5.71%; in experiment [16], 1.25% (inactive).

Regarding `CCN(CC)c1ccccc1`, the call in experiment [1] and in experiment [19] was inactive. The Potency result in experiment [2], in experiment [3], in [4], in [20], in experiment [5] and in experiment [6] was “inactive” throughout. Also, the Potency result in [7], in experiment [8], in [9], in [10], in experiment [11] and in [12] was “inactive” in each case. In addition, the Potency result in [13], in experiment [17] and in experiment [18] was “inactive” throughout. Besides, the max response was -5.5% in [15] and 4.5% (inactive) in experiment [16].

Consider `CC(C)(OO)c1ccccc1`, for which the Potency in [2] was 39.8 µM (active); in [20], 50.1 µM (active); in experiment [6], 50.1 µM (active); in experiment [8], 50.1 µM (active); in experiment [12] it was 39.8 µM (active); in [13] it was 31.6 µM (active). The Potency entry in experiment [3], in experiment [4], in experiment [10], in [11], in experiment [17] and in experiment [18] was “inactive” throughout. Further, the molecule was called inactive in experiment [14] and in experiment [19]. Moreover, the max response in experiment [15] was 16% and -6.37%; in experiment [16], 2.62% (inactive) and 5.92% (inactive).

`C[N+](C)(C)Cc1ccccc1`: the outcome in [1], in experiment [14] and in [19] was inactive. For the same molecule, the Potency result in [2], in experiment [4], in [20], in experiment [5], in [6] and in experiment [7] was “inactive” throughout. For the same molecule, the Potency result in experiment [8], in [9], in experiment [10], in [11], in [12] and in [13] was “inactive” throughout. Also, the Potency result in experiment [17] and in [18] was “inactive” throughout. Also, the max response in experiment [15] was 0.533% and -1.08%; in [16] it was 9.55% (inactive) and -19% (inactive).
